# Measured values published in PubChem BioAssay.
# Several values for one entry are separate records, joined by “and”; a condition that tells them apart may be missing. Equal entries are not always repeated. This is one part of the list. Results filed as inconclusive are left out. Activity calls are given as the source filed them.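 How the source made its calls, unless noted: active means inhibition at or above 50% relative to wild type and mutant plate controls; inactive means inhibition below 50%.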
# Key:
# [1] = inhibitors of TNFa-induced NFkB p65 translocation, primary screen, imaging, HUVEC, MLSMR starter and 10KST1 sets (AID 438;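 active means inhibition above 20% together with a positive visual image hit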;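 further: compound added about 3h40 before a 20 min TNFalpha stimulation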;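 on inhibition: signal is the nuclear over cytoplasmic p65 intensity ratio per well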); conditions: HUVEC TNFa-induced p65 nuclear translocation; cell count: measured here: nuclei count (cytotoxicity indicator), at 2.08 µM unless noted; inhibition: at 2 µM, stronger effect = higher value unless noted
# [2] = reduction of polyQ htt aggregates in cells – imaging, exon1htt(103Q)mCFP cells, high-content imaging, primary screen (AID 483;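 active means visual image review flags a hit and inhibition of aggregation exceeds 20%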;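 further: compound exposure lasted 3 days before fixation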;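 on nuclei count: percent of the per-plate median nuclei count of sample wells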); conditions: exon1htt(103Q)mCFP cell line, aggregate imaging, at 2 µM; inhibition of aggregation: stronger effect = higher value; nuclei count: measured here: cell count, toxicity
# [3] = endothelial E-selectin expression blockers – imaging, HUVEC, immunofluorescence, MLSMR starter and 10KST1 sets, primary screen (AID 487;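 active means visually confirmed hit in the image check and inhibition above 20%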;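 on inhibition: signal is fraction of cell area covered by stained E-selectin grains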;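 on nuclei count: 100% = median nuclei count of all wells on the same plate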); conditions: HUVEC TNFalpha-induced E-selectin immunofluorescence imaging, at 2 µM; inhibition: stronger effect = higher value; nuclei count: measured here: cell number, toxicity
# [4] = Primary imaging screen for DUSP6 inhibitors that restore phospho-Erk in transfected HeLa cells, chemical complementation (AID 609;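 active means compounds giving at least 50% inhibition in the cell-based MKP-3 phosphatase rescue imaging test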;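 on inhibition: phospho-Erk level distribution per well compared with pooled transfected vehicle control wells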); conditions: HeLa MKP-3 transfected, phospho-Erk imaging KS statistic, at 10 µM
# [5] = biological target: Dual specificity protein phosphatase 6 (Homo sapiens) (UniProt Q16828); test: as above; conditions: HeLa MKP-3 transfected, phospho-Erk imaging KS statistic, at 10 µM, stronger effect = higher value
# Dual specificity protein phosphatase 6 (Homo sapiens), sequence (Q16828 whole entry, looked up): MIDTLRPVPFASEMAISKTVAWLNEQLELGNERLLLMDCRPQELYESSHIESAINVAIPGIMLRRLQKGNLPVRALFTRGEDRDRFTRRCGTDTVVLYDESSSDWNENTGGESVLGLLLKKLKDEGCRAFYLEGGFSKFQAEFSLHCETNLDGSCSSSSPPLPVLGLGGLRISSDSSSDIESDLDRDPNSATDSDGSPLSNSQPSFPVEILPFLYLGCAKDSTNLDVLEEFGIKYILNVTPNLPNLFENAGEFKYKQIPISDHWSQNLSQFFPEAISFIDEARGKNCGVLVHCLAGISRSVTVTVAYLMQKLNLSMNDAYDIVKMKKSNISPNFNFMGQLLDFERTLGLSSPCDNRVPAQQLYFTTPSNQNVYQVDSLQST
# [6] = biological target: Voltage-gated potassium channel subunit beta-2 (Rattus norvegicus) (UniProt P62483); test: inhibitors of rat Kvbeta2 reductase activity – biochemical, NADPH fluorescence, primary screen (AID 622;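 active means fluorescence slope higher than the sample average by over 3 SD, cut at about -0.22 in these data, passing the limit was not always enough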;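 further: slope of raw intensity against log time taken from 70 to 1610 s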); conditions: recombinant KvBeta, 4-cyanobenzaldehyde reduction, at 10 µM, stronger effect = higher value
# Voltage-gated potassium channel subunit beta-2 (Rattus norvegicus), sequence (P62483 whole entry, looked up): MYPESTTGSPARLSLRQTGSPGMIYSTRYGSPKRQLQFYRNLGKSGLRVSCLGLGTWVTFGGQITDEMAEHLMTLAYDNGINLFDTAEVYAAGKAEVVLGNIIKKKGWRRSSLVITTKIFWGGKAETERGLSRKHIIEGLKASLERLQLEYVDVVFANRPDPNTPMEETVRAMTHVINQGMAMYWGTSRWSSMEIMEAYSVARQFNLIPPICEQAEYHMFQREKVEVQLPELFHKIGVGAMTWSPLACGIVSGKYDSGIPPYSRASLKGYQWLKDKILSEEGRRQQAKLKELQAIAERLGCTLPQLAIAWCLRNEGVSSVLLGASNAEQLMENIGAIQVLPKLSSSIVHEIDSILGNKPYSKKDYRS
# [7] = biological target: Voltage-gated potassium channel subunit beta-2 (Rattus norvegicus) (UniProt P62483); test: enhancers of rat Kvbeta2 NADPH turnover – biochemical, NADPH fluorescence, primary screen (AID 623;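 active means NADPH fluorescence slope more negative than the mean of all samples by about 3 SD, 99.7% confidence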;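 further: fluorescence intensity change per second fitted from 20 to 320 s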); conditions: Recombinant KvBeta, NADPH fluorescence decrease slope, 10 min; at 10 µM; stronger effect = lower value
# [8] = biological target: Alpha-2C adrenergic receptor (Homo sapiens) (UniProt P18825); test: compounds altering alpha2C-coupled GIRK flux – cell-based, HEK293 alpha2C/GIRK1/2, thallium flux, primary screen (AID 624;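 active means fluorescence slope after compound addition differing from the mean of all screened samples at 99.7% confidence, in either direction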;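 further: slope of fluorescence ratio to pre-addition baseline per second over 15 to 24 s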); conditions: thallium flux BTC fluorescence, at 10 µM, actives lie on both sides
# Alpha-2C adrenergic receptor (Homo sapiens), sequence (P18825 whole entry, looked up): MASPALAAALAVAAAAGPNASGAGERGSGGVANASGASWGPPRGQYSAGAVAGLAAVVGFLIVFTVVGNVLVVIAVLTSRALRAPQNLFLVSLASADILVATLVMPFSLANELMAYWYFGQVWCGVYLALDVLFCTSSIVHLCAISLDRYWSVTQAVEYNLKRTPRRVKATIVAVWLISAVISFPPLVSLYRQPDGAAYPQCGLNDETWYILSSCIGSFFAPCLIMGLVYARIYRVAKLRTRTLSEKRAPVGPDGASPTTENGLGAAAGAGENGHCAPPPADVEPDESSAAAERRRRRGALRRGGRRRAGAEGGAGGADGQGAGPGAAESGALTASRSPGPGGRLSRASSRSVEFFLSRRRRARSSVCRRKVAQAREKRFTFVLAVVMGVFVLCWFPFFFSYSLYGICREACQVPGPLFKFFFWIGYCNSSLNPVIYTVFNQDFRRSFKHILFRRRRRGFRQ
# [9] = inhibitors of larval lipid processing in zebrafish, primary screen, whole organism, PED6 fluorescence, gall bladder and intestine (AID 686;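 active means a full or partial loss of lipid-probe fluorescence in the fish gall bladder, intestine or both, judged by eye; inactive means no fluorescence loss, or compound toxic to the fish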;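 further: larvae 5 to 7 days old with five fish per well; signal comes from phospholipase A2 cleavage of quenched PED6 carried via bile; overnight exposure to compound and PED6 before scoring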); conditions: Zebrafish larvae PED6 lipid processing, fluorescence scoring
# [10] = loss of swimming-algae plug formation – whole organism, Chlamydomonas reinhardtii, WT vs cilia-less mutant, absorbance, 96-well, primary screen (AID 463189); conditions: Chlamydomonas reinhardtii gravitaxis, OD600 absorbance, 2 days; at 10 µM; stronger effect = higher value;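 further: 0% = wild type cc124 cells in DMSO and 100% = ciliumless bld1 mutant cells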
# [11] = blockers of RIG-like receptor reporter activation – cell-based, Sendai virus stimulus, luciferase, 10K MLSCN set, TLR/RLR signaling modifier project, primary screen (AID 602276;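 active means inhibition at or above 50% at 10 µM; inactive means inhibition below 50%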;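 further: firefly luciferase from ISG56 promoter only with Renilla not read in this screen; 0% = Sendai virus plus DMSO and 100% = medium plus DMSO without virus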); conditions: HEK293 RL24 IRF3 luciferase reporter, at 10 µM, stronger effect = higher value
# [12] = TLR3 IRF3 reporter activation blockers – cell-based, poly I:C stimulus, luciferase, 10K MLSCN set, primary screen (AID 602277;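 active means inhibition of the reporter signal at or above 50%; inactive means inhibition below 50%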); conditions: HEK293-TLR3 RL24 IRF3 luciferase reporter, at 10 µM, stronger effect = higher value
# [13] = biological target: Muscarinic acetylcholine receptor M4 (Homo sapiens) (UniProt P08173); test: M4-linked GIRK flux change, two-sided – cell-based, HEK293 M4/GIRK, thallium flux, BTC-AM, M4 allosteric agonist project, primary screen (AID 625;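 active means fluorescence slope after compound addition differing from the mean of all tested samples at 99.7% confidence, mostly higher but some lower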;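 further: thallium influx through GIRK channels coupled to M4 in HEK293 cells with BTC-AM dye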); conditions: at 10 µM, actives lie on both sides
# Muscarinic acetylcholine receptor M4 (Homo sapiens), sequence (P08173 whole entry, looked up): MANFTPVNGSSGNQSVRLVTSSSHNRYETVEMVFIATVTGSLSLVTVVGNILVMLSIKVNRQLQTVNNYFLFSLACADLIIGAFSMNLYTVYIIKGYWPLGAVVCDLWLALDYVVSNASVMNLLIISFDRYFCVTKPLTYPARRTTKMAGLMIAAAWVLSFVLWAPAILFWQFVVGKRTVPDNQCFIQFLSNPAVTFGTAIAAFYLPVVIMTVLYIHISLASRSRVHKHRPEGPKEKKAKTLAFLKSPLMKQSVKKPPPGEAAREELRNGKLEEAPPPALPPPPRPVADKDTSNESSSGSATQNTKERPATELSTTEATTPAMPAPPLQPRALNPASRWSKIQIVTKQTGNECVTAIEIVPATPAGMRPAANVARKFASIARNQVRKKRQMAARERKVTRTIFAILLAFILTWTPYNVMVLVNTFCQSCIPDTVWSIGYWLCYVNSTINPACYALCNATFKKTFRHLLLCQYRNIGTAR
# [14] = biological target: Solute carrier family 12 member 5 (Homo sapiens) (UniProt Q9H2X9); test: retest of KCC2 transport modulators without sodium – cell-based, HEK293 KCC2, thallium flux, secondary assay, confirmation (AID 1713;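 active means thallium flux slope above the same plate's solvent-only control mean plus 3 SD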); conditions: FluoZin2 fluorescence, at 10 µM, stronger effect = higher value
# Solute carrier family 12 member 5 (Homo sapiens), sequence (Q9H2X9 whole entry, looked up): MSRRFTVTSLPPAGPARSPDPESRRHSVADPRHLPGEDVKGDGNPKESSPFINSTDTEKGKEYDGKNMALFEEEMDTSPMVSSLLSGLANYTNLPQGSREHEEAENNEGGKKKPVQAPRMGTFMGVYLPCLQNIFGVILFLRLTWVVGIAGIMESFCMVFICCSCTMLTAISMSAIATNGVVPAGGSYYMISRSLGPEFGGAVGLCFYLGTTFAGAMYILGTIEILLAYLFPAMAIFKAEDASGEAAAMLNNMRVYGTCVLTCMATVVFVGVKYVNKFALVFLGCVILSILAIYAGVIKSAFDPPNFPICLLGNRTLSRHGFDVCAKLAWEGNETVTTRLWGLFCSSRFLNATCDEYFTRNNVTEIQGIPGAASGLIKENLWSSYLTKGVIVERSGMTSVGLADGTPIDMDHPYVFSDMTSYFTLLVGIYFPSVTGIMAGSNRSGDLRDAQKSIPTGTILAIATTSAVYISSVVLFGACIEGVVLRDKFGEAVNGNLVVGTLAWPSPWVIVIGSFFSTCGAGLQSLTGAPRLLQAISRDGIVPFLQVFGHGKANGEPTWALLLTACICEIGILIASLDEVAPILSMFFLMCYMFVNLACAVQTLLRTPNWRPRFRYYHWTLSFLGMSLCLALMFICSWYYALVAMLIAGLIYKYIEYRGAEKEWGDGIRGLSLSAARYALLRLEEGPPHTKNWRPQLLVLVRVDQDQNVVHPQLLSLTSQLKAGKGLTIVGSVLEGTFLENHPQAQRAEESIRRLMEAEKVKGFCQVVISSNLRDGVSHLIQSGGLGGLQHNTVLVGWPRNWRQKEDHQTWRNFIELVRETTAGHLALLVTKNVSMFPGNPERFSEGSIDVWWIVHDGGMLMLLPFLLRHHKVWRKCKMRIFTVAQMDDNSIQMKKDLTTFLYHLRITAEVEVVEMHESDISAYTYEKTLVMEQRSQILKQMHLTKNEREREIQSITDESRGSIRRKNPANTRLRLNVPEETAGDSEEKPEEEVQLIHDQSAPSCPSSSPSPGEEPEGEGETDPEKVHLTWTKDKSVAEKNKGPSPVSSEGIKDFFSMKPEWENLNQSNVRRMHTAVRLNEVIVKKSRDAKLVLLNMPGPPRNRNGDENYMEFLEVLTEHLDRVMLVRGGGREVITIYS
# [15] = biological target: Solute carrier family 12 member 5 (Homo sapiens) (UniProt Q9H2X9); test: retest of KCC2 transport modulation, ouabain-free – cell-based, HEK293 KCC2, thallium flux, FluoZin2, secondary assay 2, confirmation (AID 1715;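 active means thallium flux slope more than 3 SD above or below the plate's solvent-only control mean, mostly below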;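 further: raw slope with 0.1% DMSO as baseline and bumetanide as block control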); conditions: HEK293-KCC2, thallium flux FluoZin2 fluorescence; at 10 µM; actives lie on both sides
# [16] = compound effects on native HEK Tl+ uptake – HEK cells, counterscreen 1, counter-screen for KCC2 modulator project, confirmation (AID 1716;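 active means thallium flux rate significantly above the same plate's solvent-only control wells, beyond their mean plus 3 SD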); conditions: HEK293 parental cells, thallium flux FluoZin2, ouabain; at 10 µM; baseline-ratio fluorescence slope, 10–20 s after thallium
# [17] = biological target: Solute carrier family 12 member 5 (Homo sapiens) (UniProt Q9H2X9); test: modulation of KCC2 thallium flux in HEK cells – cell-based, ouabain, retest, confirmation (AID 1717;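 active means thallium flux slope beyond 3 SD from same-plate DMSO control mean in most replicates, usually higher, sometimes lower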;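 further: slope of initial-normalized fluorescence between seconds 10 and 20 after thallium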); conditions: HEK293-KCC2, thallium flux FluoZin2 fluorescence, at 10 µM, bidirectional: low = inhibitor, high = activator
# [18] = measured here: cell density z-score
# [19] = measured here: nuclear c-Myc green intensity z-score
# [20] = measured here: nuclear pErk red intensity z-score, stronger effect = higher value
structure (smiles),measurement,setting,value
CC[N+]1(C)CCCC(OC(=O)C(O)(c2ccccc2)c2ccccc2)C1 (stereo unspecified),cell count,[1],672
same,inhibition,[1],-11.6% (inactive)
same,inhibition of aggregation,[2],-2.7% (inactive)
same,nuclei count,[2],107%
same,inhibition,[3],-116% (inactive)
same,nuclei count,[3],119%
same,z-score,[4]; [18],1.46
same,z-score,[4]; [19],-0.0245
same,z-score,[4]; [20],-0.802
same,inhibition,[5],5.42% (inactive)
same,fluorescence slope,[6],-0.46 (inactive)
same,NADPH fluorescence slope,[7],-4.6e-05 (inactive)
same,slope,[8],0.0046 (inactive)
same,outcome,[9],inactive
same,inhibition,[10],-2.15% (inactive)
same,inhibition,[11],-2.74% (inactive)
same,inhibition,[12],37.1% (inactive)
O=C(O)CCCc1ccc(N(CCCl)CCCl)cc1,cell count,[1],498
same,inhibition,[1],-7.2% (inactive)
same,inhibition of aggregation,[2],4.2% (inactive)
same,nuclei count,[2],94.5%
same,inhibition,[3],-70% (inactive)
same,nuclei count,[3],127%
same,z-score,[4]; [18],0.122
same,z-score,[4]; [19],-0.24
same,z-score,[4]; [20],-0.885
same,inhibition,[5],12.4% (inactive)
same,fluorescence slope,[6],-0.493 (inactive)
same,NADPH fluorescence slope,[7],-0.000123 (inactive)
same,slope,[8],0.00534 (inactive)
same,inhibition,[10],5.31% (inactive) and 14% (inactive)
same,inhibition,[11],-6.04% (inactive)
same,inhibition,[12],-10.8% (inactive)
CC(C)[C@@]1(NC(=O)[C@@H]2C=C3c4cccc5[nH]cc(c45)C[C@H]3N(C)C2)O[C@@]2(O)[C@@H]3CCCN3C(=O)[C@H](Cc3ccccc3)N2C1=O,cell count,[1],584
same,inhibition,[1],-0.4% (inactive)
same,inhibition of aggregation,[2],7.1% (inactive)
same,nuclei count,[2],99.7%
same,inhibition,[3],-22.9% (inactive)
same,nuclei count,[3],114%
same,z-score,[4]; [18],0.234
same,z-score,[4]; [19],0.806
same,z-score,[4]; [20],-0.53
same,inhibition,[5],10.2% (inactive)
same,fluorescence slope,[6],-0.477 (inactive)
same,NADPH fluorescence slope,[7],-1e-05 (inactive)
same,slope,[8],0.00405 (inactive)
same,inhibition,[10],1.14% (inactive) and 21.5% (inactive)
same,inhibition,[11],22% (inactive)
same,inhibition,[12],13.1% (inactive)
C[N+]1(C)CCc2cc3c(cc2[C@H]1[C@@H]1OC(=O)c2c1ccc1c2OCO1)OCO3,cell count,[1],633
same,inhibition,[1],1.1% (inactive)
same,inhibition of aggregation,[2],-10.4% (inactive)
same,nuclei count,[2],110%
same,inhibition,[3],-58% (inactive)
same,nuclei count,[3],109%
same,z-score,[4]; [18],0.571
same,z-score,[4]; [19],-0.122
same,z-score,[4]; [20],-0.447
same,inhibition,[5],19.2% (inactive)
same,fluorescence slope,[6],-0.486 (inactive)
same,NADPH fluorescence slope,[7],-3.8e-05 (inactive)
same,slope,[8],0.00504 (inactive)
same,inhibition,[10],6.58% (inactive) and 16.9% (inactive)
same,inhibition,[11],12.6% (inactive)
same,inhibition,[12],45.3% (inactive)
Cc1ccc2c(c1)[C@@H]1CN(C)CC[C@@H]1N2C(=O)Nc1cccc(C(F)(F)F)c1,cell count,[1],378
same,inhibition,[1],-9.8% (inactive)
same,inhibition of aggregation,[2],-11.2% (inactive)
same,nuclei count,[2],94.1%
same,inhibition,[3],-93.8% (inactive)
same,nuclei count,[3],95.7%
same,z-score,[4]; [18],1.48
same,z-score,[4]; [19],0.568
same,z-score,[4]; [20],0.647
same,inhibition,[5],-4.78% (inactive)
same,fluorescence slope,[6],-0.508 (inactive)
same,NADPH fluorescence slope,[7],-0.000528 (active)
same,slope,[8],0.0079 (inactive)
same,inhibition,[10],4.34% (inactive)
same,inhibition,[11],20.1% (inactive)
same,inhibition,[12],23.5% (inactive)
Clc1ccc(COC(Cn2ccnc2)c2ccc(Cl)cc2Cl)cc1 (stereo unspecified),cell count,[1],571
same,inhibition,[1],"-2% [at 2 µM, stronger effect = higher value, 0% TNFa-plus-vehicle, 100% no-TNFa wells] (inactive)"
same,inhibition of aggregation,[2],-19.8% (inactive)
same,nuclei count,[2],61.4%
same,inhibition,[3],-14.8% (inactive)
same,nuclei count,[3],106%
same,z-score,"[4]; measured here: cell density z-score, cells stimulated with TPA for 15 min",0.542
same,z-score,"[4]; measured here: nuclear c-Myc green intensity z-score, cells stimulated with TPA for 15 min",1.67
same,z-score,"[4]; measured here: nuclear pErk red intensity z-score, stronger effect = higher value, cells stimulated with TPA for 15 min",-0.914
same,inhibition,[5],13.3% [cells stimulated with TPA for 15 min] (inactive)
same,fluorescence slope,[6],-0.51 (inactive)
same,NADPH fluorescence slope,[7],4.6e-06 (inactive)
same,slope,[8],0.00388 (inactive)
same,outcome,[9],inactive; toxic [screened at 20 µM (by protocol)]
same,inhibition,[10],41.7% (inactive)
same,inhibition,[11],22.8% (inactive)
same,inhibition,[12],32.2% (inactive)
Cc1ccc(-n2c(O)c(C=NCCN3CCOCC3)c(=O)[nH]c2=O)cc1,cell count,[1],536
same,inhibition,[1],-3.4% (inactive)
same,inhibition of aggregation,[2],-17.4% (inactive)
same,nuclei count,[2],117%
same,inhibition,[3],-76.6% (inactive)
same,nuclei count,[3],147%
same,z-score,[4]; [18],-0.809
same,z-score,[4]; [19],-1.16
same,z-score,[4]; [20],1.01
same,inhibition,[5],6.04% (inactive)
same,fluorescence slope,[6],-0.418 (inactive)
same,NADPH fluorescence slope,[7],-4.9e-05 (inactive)
same,slope,[8],0.00555 (inactive)
same,outcome,[9],inactive
same,inhibition,[10],-5.09% (inactive)
same,inhibition,[11],15.1% (inactive)
same,inhibition,[12],25% (inactive)
O=C1NC(=O)C(C/C=C/c2ccccc2)C(=O)N1,cell count,[1],678
same,inhibition,[1],-2.2% (inactive)
same,inhibition,[3],29.3% (inactive)
same,nuclei count,[3],154%
same,z-score,[4]; [18],0.051
same,z-score,[4]; [19],0.145
same,z-score,[4]; [20],0.14
same,inhibition,[5],16.5% (inactive)
same,fluorescence slope,[6],-0.473 (inactive)
same,NADPH fluorescence slope,[7],-4.7e-05 (inactive)
same,fluorescence slope,[13],0.00573 (inactive)
same,outcome,[9],inactive
same,normalised thallium flux (F/F0 slope),[14],0.00969 (inactive)
same,normalized thallium flux,[15],0.0324 (inactive)
same,thallium flux rate (normalised fluorescence),[16],0.0082 (inactive)
same,"raw Tl+ flux slope (below DMSO = inhibition, above = activation)",[17],0.0194 (inactive)
same,inhibition,[10],-5.46% (inactive)
CN1CC[C@@]23CCCC[C@@H]2[C@@H]1Cc1ccc(O)cc13,cell count,[1],612
same,inhibition,[1],-2% (inactive)
same,inhibition of aggregation,[2],-9.3% (inactive)
same,nuclei count,[2],78.9%
same,inhibition,[3],-41.4% (inactive)
same,nuclei count,[3],127%
same,z-score,[4]; [18],-1.02
same,z-score,[4]; [19],0.228
same,z-score,[4]; [20],2.32
same,inhibition,[5],-3.03% (inactive)
same,fluorescence slope,[6],-0.439 (inactive)
same,NADPH fluorescence slope,[7],2.4e-05 (inactive)
same,slope,[8],0.00406 (inactive)
same,outcome,[9],inactive
same,inhibition,[10],-11.1% (inactive)
same,inhibition,[11],-1.46% (inactive)
same,inhibition,[12],37.2% (inactive)
C#C[C@]1(O)CC[C@H]2[C@@H]3CCC4=CC(=O)CC[C@]4(C)[C@H]3CC[C@@]21C,cell count,[1],605
same,inhibition,[1],4.5% (inactive)
same,inhibition of aggregation,[2],-1.7% (inactive)
same,nuclei count,[2],104%
same,inhibition,[3],-96.4% (inactive)
same,nuclei count,[3],120%
same,z-score,[4]; [18],0.928
same,z-score,[4]; [19],-0.272
same,z-score,[4]; [20],-0.147
same,inhibition,[5],19% (inactive)
same,fluorescence slope,[6],-0.469 (inactive)
same,NADPH fluorescence slope,[7],-5.4e-05 (inactive)
same,slope,[8],0.00473 (inactive)
same,outcome,[9],inactive
same,inhibition,[10],-7.99% (inactive)
same,inhibition,[11],9.99% (inactive)
same,inhibition,[12],37.9% (inactive)
